The source made the active and inactive calls.

In experiment [1] the test system is PRMT1 (protein arginine N-methyltransferase 1). Put plainly: PRMT1 binders on small-molecule microarrays, primary screen, biochemical, small-molecule microarray, 635 nm fluorescence (AID 1088).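 Further: binding of Prmt1 protein to compounds spotted on small-molecule microarray slides.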 The note with it: small-molecule microarray binding, higher = more signal.
Experiment [2] is described as follows: yeast growth modulation, basal conditions, primary screen, YJM789 clinical isolate, OD600, 24 h (AID 1089).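 Further: growth of clinical yeast isolate S. cerevisiae YJM 789 seeded 1000 cells per well; test concentration not given here.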 The note with it: S. cerevisiae YJM789 growth, higher = more signal, called active from +8 up or from −8 down.
A short description of experiment [3]: fission yeast growth modulation, primary screen, strain 972, OD600, 24 h, no modulator (AID 1090).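 Further: basal condition with compound alone and no growth modifier present; test concentration not given here.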 The note with it: S. pombe 972 growth, higher = more signal, called active from +8 up or from −8 down.
Experiment [4] in a line: S. cerevisiae growth modulation with rapamycin, primary screen, strain BY4716, OD600, 96 h (AID 1091). Further: test concentration not given here. The note with it: higher = more signal, called active from +8 up or from −8 down.
The target in experiment [5] is Torsin-1A-interacting protein 2 (Homo sapiens) (UniProt Q8NFQ8). Put plainly: LULL1 binders on small-molecule microarray, primary screen, cell lysate, human LULL1 lysate, 635/667 nm fluorescence (AID 1092).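 Further: probe is lysate of COS7 cells overexpressing human LULL1; score merges per-feature 667 nm fluorescence with signal-to-noise.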 Conditions: hLULL1 lysate binding, 635 nm fluorescence, higher = more signal.
Experiment [6] can be described thus: E. coli growth modulation, two-sided OD650, primary screen, E. coli filamentation project, strain DRC41, 24 h (AID 1093).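 Further: MC1000 strain lacking acrAB efflux and sulA so SOS filamentation is blocked; test concentration not given here.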 The note with it: OD650, 24 h, higher = more signal, called active from +8 up or from −8 down.
A short description of experiment [7]: small-molecule microarray binders of probe aLefty2, primary screen, biochemical, biotinylated probe, 635/667 nm fluorescence (AID 1094).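 Further: score merges spot fluorescence near 667 nm with spot signal-to-noise ratio.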 The note with it: higher = more signal.
Experiment [8] deals with Noggin (protein binding on small-molecule microarray). Put plainly: Noggin binders on small-molecule microarray, primary screen, biochemical, 635/667 nm fluorescence (AID 1095).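 Further: score merges 667 nm feature fluorescence with signal to noise over triplicate slides.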 The note with it: 635 nm fluorescence, higher = more signal.
For experiment [9], the target named is Neurogenic locus notch homolog protein 3 (Homo sapiens) (UniProt Q9UM47). Put plainly: NOTCH3 binders on small-molecule microarray, primary screen, biochemical, 635/667 nm fluorescence (AID 1096). The note with it: NOTCH3 binding, 635 nm fluorescence, higher = more signal.
Experiment [10] in a line: small-molecule microarray binders of probe aEGFR, primary screen, biochemical, biotinylated probe, 635/667 nm fluorescence (AID 1097).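 Further: probe is a biotinylated anti-EGFR antibody binding compounds printed on slides; score combines fluorescence near 667 nm and signal to noise of each spot.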 Conditions: higher = more signal.
The subject of experiment [11] is Plasmodium falciparum Sir2 (PF13_0152, Sir2A). Put plainly: pfSir2 binders on small-molecule microarrays, primary screen, biochemical, small-molecule microarray, 635 nm fluorescence (AID 1098).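 Further: score merges spot fluorescence intensity with its signal-to-noise ratio.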 The note with it: small-molecule microarray binding, fluorescence 635 nm; higher = more signal.
Experiment [12] is described as follows: small-molecule microarray binders of probe aDKK1, primary screen, biochemical, biotinylated probe, 635/667 nm fluorescence (AID 1099).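 Further: score merges 667nm spot fluorescence with signal to noise across triplicate slides; reference of the scale not given here.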 Conditions: higher = more signal.
Experiment [13] is described as follows: small-molecule microarray binders of probe aCHRDL2, primary screen, biochemical, biotinylated probe, 635/667 nm fluorescence (AID 1100). The note with it: higher = more signal.
Experiment [14] in a line: splicing luciferase reporter signal modulators, primary screen, spliceosome inhibition project, cell-based, HEK293, splice +/- reporter (AID 1101).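 Further: HEK293 cells carrying a splicing-competent luciferase reporter gene; test concentration not given here.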 Conditions: luminescence, 24 h, higher = more signal, called active from +8 up or from −8 down.
The target in experiment [15] is Fibroblast growth factor 10 (Homo sapiens) (UniProt O15520). Put plainly: FGF10 binders on small-molecule microarrays, primary screen, biochemical, small-molecule microarray, 635 nm fluorescence (AID 1102). The note with it: FGF10 binding, fluorescence 635 nm, higher = more signal.
Experiment [16] concerns glycogen synthase kinase-3 (GSK3A per assay name; protocol says GSK3B). Description: GSK3 binders on small-molecule microarrays, primary screen, biochemical, small-molecule microarray, 635 nm fluorescence, GSK3A (AID 1103). Further: the record names both GSK3A and GSK3B. Conditions: small-molecule microarray binding, fluorescence 635 nm; higher = more signal.
Experiment [17] addresses Epidermal growth factor receptor (Homo sapiens) (UniProt P00533). Description: EGFR binders on small-molecule microarrays, primary screen, biochemical, small-molecule microarray, 635 nm fluorescence (AID 1104).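 Further: score merges 667 nm emission intensity with spot signal to noise over triplicate slides.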 Conditions: EGFR binding, higher = more signal.
Experiment [18] deals with Follistatin-related protein 3 (Homo sapiens) (UniProt O95633). Put plainly: FSTL3 binders on small-molecule microarrays, primary screen, biochemical, small-molecule microarray, 635 nm fluorescence (AID 1105).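 Further: score merges emission near 667 nm and signal to noise per printed spot across three slides.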 The note with it: FSTL3 binding, higher = more signal.
Experiment [19] concerns the target Dickkopf-related protein 1 (Homo sapiens) (UniProt O94907). Description: DKK1 binders on small-molecule microarrays, primary screen, biochemical, small-molecule microarray, 635 nm fluorescence scan (AID 1106).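 Further: score merges emission near 667 nm with signal to noise over three replicate slides.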 The note with it: DKK1 binding, higher = more signal.
In experiment [20] the test system is Inhibin beta A chain (activin A). Description: INHBA (activin A) binders on microarrays, primary screen, biochemical, small-molecule microarray, 635 nm fluorescence scan (AID 1107).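 Further: mouse activin A protein probed at 4.33 µg/mL on printed slides; score merges bound-protein fluorescence near 667 nm with spot signal-to-noise.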 Conditions: small-molecule microarray binding, higher = more signal.

Sequence of Epidermal growth factor receptor (Homo sapiens) (P00533 whole entry, looked up): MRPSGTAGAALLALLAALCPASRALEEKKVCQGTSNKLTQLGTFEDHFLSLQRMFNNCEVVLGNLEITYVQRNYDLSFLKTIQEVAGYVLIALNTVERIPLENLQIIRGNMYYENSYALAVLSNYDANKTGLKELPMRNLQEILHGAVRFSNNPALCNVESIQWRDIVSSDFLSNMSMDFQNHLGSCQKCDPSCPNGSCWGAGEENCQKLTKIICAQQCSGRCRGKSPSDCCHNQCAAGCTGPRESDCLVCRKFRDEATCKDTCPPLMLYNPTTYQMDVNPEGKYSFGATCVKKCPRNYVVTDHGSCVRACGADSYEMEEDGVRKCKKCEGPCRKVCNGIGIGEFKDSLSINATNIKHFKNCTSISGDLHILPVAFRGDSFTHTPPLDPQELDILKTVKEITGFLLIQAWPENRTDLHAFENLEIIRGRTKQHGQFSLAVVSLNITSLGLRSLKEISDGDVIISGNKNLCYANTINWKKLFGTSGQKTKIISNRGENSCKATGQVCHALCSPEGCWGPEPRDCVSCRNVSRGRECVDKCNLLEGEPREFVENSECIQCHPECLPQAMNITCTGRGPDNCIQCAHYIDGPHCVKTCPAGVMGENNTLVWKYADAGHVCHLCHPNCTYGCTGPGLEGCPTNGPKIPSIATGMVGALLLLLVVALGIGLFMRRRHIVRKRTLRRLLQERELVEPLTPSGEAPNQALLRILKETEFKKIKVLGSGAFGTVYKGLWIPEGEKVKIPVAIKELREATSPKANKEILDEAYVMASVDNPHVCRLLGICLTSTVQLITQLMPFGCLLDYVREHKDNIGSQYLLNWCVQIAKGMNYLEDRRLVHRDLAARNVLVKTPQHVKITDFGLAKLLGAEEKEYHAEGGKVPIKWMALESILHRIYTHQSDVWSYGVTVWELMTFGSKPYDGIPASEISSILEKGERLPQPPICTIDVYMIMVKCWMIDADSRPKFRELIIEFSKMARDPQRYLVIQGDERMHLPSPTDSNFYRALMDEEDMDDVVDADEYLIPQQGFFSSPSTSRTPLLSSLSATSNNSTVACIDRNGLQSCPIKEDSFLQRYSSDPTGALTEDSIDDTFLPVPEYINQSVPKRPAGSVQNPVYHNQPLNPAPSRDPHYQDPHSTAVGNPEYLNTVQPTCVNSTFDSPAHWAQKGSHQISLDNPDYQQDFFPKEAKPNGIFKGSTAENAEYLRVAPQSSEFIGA
Sequence of Follistatin-related protein 3 (Homo sapiens) (O95633 whole entry, looked up): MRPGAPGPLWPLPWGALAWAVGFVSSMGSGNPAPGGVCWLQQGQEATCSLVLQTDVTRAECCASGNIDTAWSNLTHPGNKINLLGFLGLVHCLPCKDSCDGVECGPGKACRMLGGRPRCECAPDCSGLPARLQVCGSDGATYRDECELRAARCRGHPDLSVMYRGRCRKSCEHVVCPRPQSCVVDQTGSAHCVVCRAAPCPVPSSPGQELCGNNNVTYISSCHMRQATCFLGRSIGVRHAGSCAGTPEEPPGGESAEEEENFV
Sequence of Neurogenic locus notch homolog protein 3 (Homo sapiens) (Q9UM47 whole entry, looked up): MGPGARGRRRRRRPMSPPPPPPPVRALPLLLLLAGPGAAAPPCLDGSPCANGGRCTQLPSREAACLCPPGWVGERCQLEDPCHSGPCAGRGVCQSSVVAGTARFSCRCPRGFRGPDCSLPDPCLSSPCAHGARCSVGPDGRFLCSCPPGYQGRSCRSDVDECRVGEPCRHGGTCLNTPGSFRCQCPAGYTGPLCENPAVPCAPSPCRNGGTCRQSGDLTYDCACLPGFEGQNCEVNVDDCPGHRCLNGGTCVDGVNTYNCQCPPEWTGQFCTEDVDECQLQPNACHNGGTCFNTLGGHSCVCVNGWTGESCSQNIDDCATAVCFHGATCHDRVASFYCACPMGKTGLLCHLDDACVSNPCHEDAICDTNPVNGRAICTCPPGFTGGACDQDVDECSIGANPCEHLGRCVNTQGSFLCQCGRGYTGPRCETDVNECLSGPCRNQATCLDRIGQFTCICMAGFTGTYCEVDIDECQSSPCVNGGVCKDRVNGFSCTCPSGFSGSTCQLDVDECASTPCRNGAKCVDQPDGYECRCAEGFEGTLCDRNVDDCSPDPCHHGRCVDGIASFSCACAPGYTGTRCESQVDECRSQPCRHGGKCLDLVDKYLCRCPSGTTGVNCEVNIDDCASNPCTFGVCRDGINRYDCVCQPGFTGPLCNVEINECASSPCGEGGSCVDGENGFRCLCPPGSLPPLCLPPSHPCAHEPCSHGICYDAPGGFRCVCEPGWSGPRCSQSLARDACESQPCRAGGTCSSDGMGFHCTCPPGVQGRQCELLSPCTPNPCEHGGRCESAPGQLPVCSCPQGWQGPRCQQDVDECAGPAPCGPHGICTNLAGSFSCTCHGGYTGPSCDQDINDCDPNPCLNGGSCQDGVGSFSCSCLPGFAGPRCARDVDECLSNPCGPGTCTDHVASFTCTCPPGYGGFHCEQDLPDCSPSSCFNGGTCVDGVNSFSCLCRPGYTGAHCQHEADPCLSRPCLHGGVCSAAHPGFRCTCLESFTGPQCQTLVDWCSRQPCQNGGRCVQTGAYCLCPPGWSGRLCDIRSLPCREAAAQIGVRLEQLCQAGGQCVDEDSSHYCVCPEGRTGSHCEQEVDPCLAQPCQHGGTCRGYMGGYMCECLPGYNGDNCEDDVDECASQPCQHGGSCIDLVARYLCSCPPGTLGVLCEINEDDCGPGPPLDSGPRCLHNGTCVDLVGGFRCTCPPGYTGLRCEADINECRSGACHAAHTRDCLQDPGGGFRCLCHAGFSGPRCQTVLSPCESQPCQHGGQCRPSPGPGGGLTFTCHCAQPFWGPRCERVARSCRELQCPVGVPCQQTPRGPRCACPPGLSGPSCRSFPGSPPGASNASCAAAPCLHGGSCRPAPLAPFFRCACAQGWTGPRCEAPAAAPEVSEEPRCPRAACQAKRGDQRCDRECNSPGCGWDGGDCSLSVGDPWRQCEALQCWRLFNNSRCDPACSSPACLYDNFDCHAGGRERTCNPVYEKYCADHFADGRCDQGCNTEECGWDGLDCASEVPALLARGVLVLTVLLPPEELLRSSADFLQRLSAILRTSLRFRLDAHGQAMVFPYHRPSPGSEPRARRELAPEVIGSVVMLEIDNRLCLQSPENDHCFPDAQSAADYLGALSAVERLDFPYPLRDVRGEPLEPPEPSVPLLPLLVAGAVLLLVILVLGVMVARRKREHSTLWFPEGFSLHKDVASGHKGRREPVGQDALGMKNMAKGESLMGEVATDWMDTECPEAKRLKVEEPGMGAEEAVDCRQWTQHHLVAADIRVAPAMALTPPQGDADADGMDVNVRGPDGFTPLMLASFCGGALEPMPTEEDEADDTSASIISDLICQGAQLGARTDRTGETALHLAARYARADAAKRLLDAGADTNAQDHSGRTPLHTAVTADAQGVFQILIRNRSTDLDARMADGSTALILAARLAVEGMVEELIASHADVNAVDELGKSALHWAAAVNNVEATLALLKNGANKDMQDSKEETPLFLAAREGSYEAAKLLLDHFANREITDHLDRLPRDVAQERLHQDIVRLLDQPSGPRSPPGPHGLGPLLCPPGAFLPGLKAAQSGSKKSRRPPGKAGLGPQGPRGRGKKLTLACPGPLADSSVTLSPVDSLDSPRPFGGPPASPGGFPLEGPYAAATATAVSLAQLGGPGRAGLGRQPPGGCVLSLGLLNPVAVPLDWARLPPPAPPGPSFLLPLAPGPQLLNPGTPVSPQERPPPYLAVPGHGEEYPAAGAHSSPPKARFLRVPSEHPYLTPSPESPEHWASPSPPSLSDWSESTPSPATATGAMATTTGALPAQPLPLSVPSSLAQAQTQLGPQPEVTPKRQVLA
Sequence of Fibroblast growth factor 10 (Homo sapiens) (O15520 whole entry, looked up): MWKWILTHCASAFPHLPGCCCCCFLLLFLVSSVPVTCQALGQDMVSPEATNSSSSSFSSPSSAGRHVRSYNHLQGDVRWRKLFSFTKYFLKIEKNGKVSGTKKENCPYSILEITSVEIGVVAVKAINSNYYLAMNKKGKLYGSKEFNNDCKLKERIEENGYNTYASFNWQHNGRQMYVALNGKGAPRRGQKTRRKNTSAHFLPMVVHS
Sequence of Torsin-1A-interacting protein 2 (Homo sapiens) (Q8NFQ8 whole entry, looked up): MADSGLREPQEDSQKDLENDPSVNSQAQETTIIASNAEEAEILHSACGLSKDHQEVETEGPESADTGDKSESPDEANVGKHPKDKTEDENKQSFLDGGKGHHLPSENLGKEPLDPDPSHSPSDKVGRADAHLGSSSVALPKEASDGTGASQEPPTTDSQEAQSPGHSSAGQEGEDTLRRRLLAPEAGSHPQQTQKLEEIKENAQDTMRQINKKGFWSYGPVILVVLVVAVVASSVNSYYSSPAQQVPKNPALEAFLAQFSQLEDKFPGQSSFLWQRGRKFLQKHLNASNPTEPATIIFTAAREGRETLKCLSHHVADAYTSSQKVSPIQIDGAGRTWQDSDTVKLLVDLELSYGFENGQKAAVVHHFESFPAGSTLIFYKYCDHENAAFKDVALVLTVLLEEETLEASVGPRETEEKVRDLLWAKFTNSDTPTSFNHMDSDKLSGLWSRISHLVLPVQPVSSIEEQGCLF
Sequence of Dickkopf-related protein 1 (Homo sapiens) (O94907 whole entry, looked up): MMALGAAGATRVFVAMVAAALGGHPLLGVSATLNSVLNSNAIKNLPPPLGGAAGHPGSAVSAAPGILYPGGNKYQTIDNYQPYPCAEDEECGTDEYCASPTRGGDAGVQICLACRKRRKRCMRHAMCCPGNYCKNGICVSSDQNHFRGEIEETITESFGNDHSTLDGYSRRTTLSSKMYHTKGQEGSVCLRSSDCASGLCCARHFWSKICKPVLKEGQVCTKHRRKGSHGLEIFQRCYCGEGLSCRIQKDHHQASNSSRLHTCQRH

`O=S(=O)(NCCCO)c1ccc(Br)cc1`: the composite z-score in experiment [1] is 0.607; in [5] it was 1.18; in [7], -0.18; in experiment [8], 0.355; in [9], -0.271; in experiment [10], -0.0363. Also, the composite z-score in [11] came out at 0.373; in experiment [12] it was 0.101; in [13] it was 0.248; in experiment [15] it was 0.568; in [16] it was 0.309; in [17], 0.598. Further, the results for the composite z-score in experiment [18], in [19] and in [20] were 0.175, -0.0155 and 0.363, respectively. Further, the z-score is -1.72 (inactive) in experiment [2]; -1.57 (inactive) in [3]; -0.531 (inactive) in experiment [4]; 0.707 (inactive) in experiment [6]; -1.03 (inactive) in experiment [14].

On to `COC(=O)c1c(CC[C@@H](CO)NC(=O)Nc2ncn[nH]2)oc(C(=O)Cc2ccccc2)c1C(=O)OC`, for which the composite z-score is 1.08 in [1]; 2.99 in experiment [5]; -0.016 in experiment [7]; 0.565 in experiment [8]; 1.17 in experiment [9]; -0.0697 in [10]. For the same compound, the composite z-score in experiment [11] was 0.0638; in experiment [12], 0.0272; in experiment [13] it was -0.0621; in experiment [15], 1.08; in experiment [16], 0.938; in experiment [17], 0.596. Also, the composite z-score in experiment [18] was determined as 1.01; in [19], 0.957; in [20] it was 0.616. For the same compound, the z-score in experiment [2] was -0.342 (inactive); in experiment [3], 0.387 (inactive); in experiment [4], 0.285 (inactive); in [6], -0.871 (inactive); in experiment [14], 0.801 (inactive).

Take `C=C(COC)C(=O)CC[C@@H](OC(=O)c1ccccc1-c1ccccc1C(=O)O)c1ccc(CO)o1`: the composite z-score in experiment [1] is 1.38; in experiment [5], 2.4; in [7], -0.215; in experiment [8], 1.63; in experiment [9], 0.314; in experiment [10], -0.0512. The composite z-score in [11] is 1.51; in experiment [12], -0.4; in experiment [13], -0.69; in experiment [15] it was 1.57; in experiment [16] it was 0.464; in experiment [17], 0.109. For the same compound, the composite z-score in experiment [18] came to 0.399; in [19], 1.14; in experiment [20], 0.466. The z-score was -24.5 (active) in experiment [2]; -20.5 (active) in [3]; -4.45 (inactive) in experiment [4]; -0.177 (inactive) in experiment [6]; -1.24 (inactive) in [14].

Turning to `CCCCN1CC=CC23O[C@@H]4C=CCCOC(=O)C4[C@H]2C(=O)N(CCCO)[C@@H]3C1=O` (stereo not given in full), the composite z-score in experiment [1] is -0.253; in experiment [5], -0.748; in experiment [7] it was -0.172; in [8], 0.217; in [9], -1.68; in experiment [10], -0.244. In addition, the composite z-score in experiment [11] is -1.07; in [12], -0.132; in experiment [13], -0.114; in experiment [15], -0.649; in experiment [16] it was -1.12; in experiment [17] it was -0.597. For the same compound, the composite z-score in experiment [18] was -0.739; in [19] it was -0.0604; in experiment [20], 0.824. Also, the z-score is -0.174 (inactive) in experiment [2]; -0.788 (inactive) in experiment [3]; -0.497 (inactive) in [4]; 1.02 (inactive) in [6]; -1.21 (inactive) in experiment [14].

On to `C[N+](C)(C)CCCC[C@@H]1NC(=O)[C@H]2C[C@@H](C(=O)O)[C@@H](c3cccc(OCCO)c3)N2C1=O`, for which the composite z-score in experiment [1] worked out at 1.54; in [5], 3.79; in [7], 1.5; in experiment [8], 1.83; in experiment [9], 1.1; in experiment [10] it was 1.06. The composite z-score in experiment [11] amounted to 2.08; in [12], 2.39; in experiment [13], 1.38; in [15], 1.4; in experiment [16] it was 1.36; in experiment [17], 1.17. For the same compound, the composite z-score in experiment [18] was determined as 1.41; in [19], 1.3; in [20] it was 1.47. Moreover, the z-score was -1.28 (inactive) in [2]; -0.362 (inactive) in experiment [3]; -0.498 (inactive) in experiment [4]; 0.0136 (inactive) in experiment [6]; -0.246 (inactive) in experiment [14].

For the origin of these results see PubChem BioAssay.
